Compound activity deposited in PubChem by National Center for Advancing Translational Sciences (NCATS).
TbPYK inhibitor = inhibitors of Trypanosoma brucei pyruvate kinase; AID 624173; Potency, µM (series often up to 76.8 µM), for inactives: at the highest dose activity, negative = inhibition, hits mostly inhibitors; actives 0.12% (n = 410,000); TbPYK enzyme, Kinase-Glo Plus ATP luminescence, 45 min; Q57TT1; also: potency is read from the fitted curve at half-maximal effect; % is scaled to controls: 0 for no effect and ±100 for the full control effect; nearly all actives have a fitted effect of over 50% in size
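Glycolytic pyruvate kinase of T. brucei was incubated with substrate, test compound and 130 uM ADP for 45 minutes at room temperature. Luminescent Kinase-Glo Plus signal was measured after 10 minutes.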
LmPK inh = inhibitors of Leishmania mexicana pyruvate kinase. actives 0.37% (n = 290,000). purified LmPK, Kinase-Glo ATP luminescence, 1 h. AID 1721. Q27686. Potency, µM (highest dose often 57.5 µM), for the others: top-dose activity change, negative = inhibition, hits mostly inhibitors; also: potency is read from the fitted curve at half-maximal effect; % is scaled to controls: 0 for no effect and ±100 for the full control effect
Target sequence (Q27686 whole entry, looked up): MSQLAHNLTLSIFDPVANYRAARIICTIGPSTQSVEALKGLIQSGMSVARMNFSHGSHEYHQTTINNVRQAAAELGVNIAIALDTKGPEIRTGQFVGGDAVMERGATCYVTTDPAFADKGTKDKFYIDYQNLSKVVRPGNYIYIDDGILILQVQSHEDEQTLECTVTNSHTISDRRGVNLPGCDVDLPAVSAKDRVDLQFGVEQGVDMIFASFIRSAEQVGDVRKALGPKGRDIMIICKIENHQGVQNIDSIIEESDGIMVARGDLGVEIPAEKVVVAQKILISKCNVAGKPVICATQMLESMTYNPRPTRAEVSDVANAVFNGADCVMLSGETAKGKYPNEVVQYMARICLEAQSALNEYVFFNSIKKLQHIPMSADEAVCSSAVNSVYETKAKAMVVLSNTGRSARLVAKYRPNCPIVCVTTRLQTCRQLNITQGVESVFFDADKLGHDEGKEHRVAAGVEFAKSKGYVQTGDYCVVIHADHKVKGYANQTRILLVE
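Screened at intermediate enzyme activity to detect both inhibitors and activators: LmPK at 0.1 nM, with a 0.5 nM enzyme column as activation reference. PEP 0.5 mM, ADP 0.1 mM; ATP detected by luminescence after 1 h.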
Shiga toxin inh = blocks Shiga toxin action in Vero cells | Vero cells, Shiga toxin protein synthesis inhibition reporter | inhibition, % at 38.7 µM | actives 9.2% (n = 290,000); in the data active = inhibition mostly above about 28%, no sharp cut-off; inactive = mostly below about 43%; also: 0% is about no effect
Cycloheximide cs = affects cycloheximide protein synthesis inhibition readout, counter-screen. cell reporter, cycloheximide protein synthesis inhibition counterscreen. max response, %. actives 12% (n = 300,000). AID 2314; in the data active = max response mostly above about 13%, no sharp cut-off; inactive = mostly below about 14%; also: read at 38.3 µM for the half of the compounds with a filed dose; 0% is about no effect
FBPA Giardia inh = blocks Giardia fructose-bisphosphate aldolase activity. Potency, µM (titrated, usually from 59.6 µM), inactives show at the highest dose activity, negative = inhibition, hits mostly inhibitors. A8B2U2. purified Giardia FBPA. actives 0.71% (n = 290,000); also: potency is read from the fitted curve at half-maximal effect; % is scaled to controls: 0 for no effect and ±100 for the full control effect; nearly all actives have a fitted effect of over 55% in size
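Giardia FBPA (40 nM reagent) was preincubated 10 min at RT with compound (up to 57.5 uM final), then substrate plus GAPDH/TPI/NAD/arsenate coupling system with diaphorase/resazurin was added; resorufin fluorescence (525/598 nm) was read after 20 min.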
RE007 growth inh = less growth of the S. pombe RE007 Vpr strain; S. pombe RE007 Vpr strain, BacTiter-Glo ATP luminescence, 24 h; actives 0.21% (n = 360,000); Potency, µM (titrated, usually from 92.2 µM), without a hit: top-dose activity change, negative = less growth, actives largely listed as inhibitors; active = well fitted falling curve with a large enough effect; also: potency is read from the fitted curve at half-maximal effect; % is scaled to controls: 0 for no effect and ±100 for the full control effect; nearly all actives have a fitted effect of over 50% in size
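Fission yeast strain RE007, carrying one chromosomally integrated HIV-1 vpr copy, was seeded at OD 0.01 in PMG+AL medium with 23 nL pinned compound. After 24 h at 30 °C and 99% humidity, viability was read by BacTiter-Glo luminescence.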
Active calls of the source: *; u = inconclusive; x = not tested or not shown; [ ] = another dose, or the depositor's remark. Shown is part of a subset that was picked to be rich in hits. Unless noted, calls follow the shape of the dose curve; as a rule, active = well fitted curve in the direction sought with a large enough effect; inconclusive = small, poorly fitted or top-dose-only effect, or another doubt; inactive = no such curve, though single readings can be large; an effect the other way counts as inactive or inconclusive.

SMILES	TbPYK inhibitor	LmPK inh	Shiga toxin inh	Cycloheximide cs	FBPA Giardia inh	RE007 growth inh
Cc1ccc(CN=c2c([N+](=O)[O-])nn(-c3ccc4c(c3)OCCO4)n2O)cc1	-7.6%	-0.9%	164.5*	72.8*	-9.2%	-2.7%
COc1ccc2c(c1)c1c(c(=O)n(-c3ccc(OC)c(OC)c3)c(=O)n1Cc1ccc(F)cc1)n2C	-4.7%	x	x	x	x	x
COCc1nc2ccccc2n1Cc1ccc(C(C)(C)C)cc1	0.0%	x	x	x	x	x
CCC(C)C(=O)N1CCCC(c2nc(-c3cccs3)no2)C1 (stereo unspecified)	0.0%	-2.5%	100.9*	31.0*	3.6%	-2.5%
CC(Sc1nnc(NCc2ccccc2)s1)C(=O)Nc1ccc2c(c1)C(=O)c1ccccc1C2=O (stereo unspecified)	-24.8%	-5.0%	64.4*	63.0*	-0.9%	13.0%
Cc1nc(N2C(=O)c3oc4ccccc4c(=O)c3C2c2cccc(OCCC(C)C)c2)sc1C (stereo unspecified)	2.7%	x	x	x	x	x
CCn1nnnc1SCC(=O)c1ccc(NC(C)=O)cc1	1.2%	-2.9%	23.0	21.7	-5.2%	11.2%
COC(=O)c1ccc(NC(=O)c2cccc(Cl)c2)o1	2.6%	0.3%	58.3*	24.2*	-0.2%	-15.3%
CCc1ccc(NC(=O)Cn2nnc(-c3ccccc3N)n2)cc1	-1.7%	x	x	x	x	x
O=C(c1ccc2c(c1)N(Cc1ccc(F)cc1)C(=O)c1ccccc1S2(=O)=O)N1CCCC1	0.5%	x	x	x	x	x
O=S(=O)(NCc1csc(-c2cccs2)n1)c1ccc(Cl)cc1	-1.4%	-1.7%	-19.8	-2.7	-27.3%	-5.4%
Cc1cccc(Nc2ncc3c(n2)CC(C)CC3=O)c1 (stereo unspecified)	-6.5%	4.9%	112.1*	32.9*	5.7%	-12.6%
COc1cc(CN2CCN(C(=O)c3ccc(-c4ccccc4)cc3)CC2)cc(OC)c1OC	3.5%	-1.7%	98.0*	19.5*	2.9%	1.6%
COc1ccc2nc(NC(=O)c3cnccn3)sc2c1	-16.4%	u	119.0*	31.4*	5.6%	19.3%
COc1cc(/C=C/C(=O)NC(=O)c2ccccc2O)ccc1OC(C)=O	4.0%	-1.7%	69.9*	32.7*	3.9%	-26.1%
Cc1ccc(NC(=O)CC2NCCNC2=O)cc1 (stereo unspecified)	-8.2%	3.8%	17.5	10.5*	5.1%	6.5%
CN1CCc2c(sc(NC(=O)c3ccco3)c2C(N)=O)C1	-13.7%	3.1%	-3.3	17.2*	-14.4%	-21.5%
CCN(CC)C(=O)Cn1c(=O)n(CCCCCC(=O)NCc2ccc3c(c2)OCO3)c(=O)c2sccc21	4.0%	x	x	x	x	x
OC1CCCCC1Sc1nc2ccccc2s1 (stereo unspecified)	-4.4%	-2.9%	104.1*	42.2*	3.8%	-27.1%
O=C(Cc1ccc(Cl)c(Cl)c1)N/N=C/c1cccnc1	4.6%	4.7%	-5.0	6.4	6.6%	4.6%
COc1ccccc1/C=C/C=N/NC(=O)c1ccccn1	2.6%	-18.9%	55.5*	22.6*	-6.5%	-3.5%
O=C(Nc1nccs1)c1c(O)c2c([nH]c1=O)CCCC2	-5.4%	2.9%	25.5	12.9*	-2.6%	-2.5%
Cc1ccnc(NC(=O)CNC(=O)c2ccc3c(c2)OCO3)c1	2.3%	-7.4%	45.0*	26.1*	x	9.5%
CCn1ncc(Br)c1C(=O)Nc1cc(C(=O)OC)ccc1C(=O)OC	9.5%	-1.2%	37.4*	14.6*	-8.6%	0.8%
CC1CCN(C2CCN(S(=O)(=O)c3ccc(C(F)(F)F)cc3)CC2)CC1	1.7%	-0.3%	-10.9	-5.1	19.0%	-19.6%
SMILES	TbPYK inhibitor	LmPK inh	Shiga toxin inh	Cycloheximide cs	FBPA Giardia inh	RE007 growth inh
COc1ccc(N=N/C(=C\O)C(=O)c2cccs2)cc1	-4.8%	-0.7%	58.0*	39.1*	0.0%	38.0%
COc1cc(OC)cc(C(=O)NCC2CCCN(C(=O)c3csc(C(C)C)n3)C2)c1 (stereo unspecified)	0.7%	1.7%	-7.7	21.4*	x	5.3%
CCc1cccc(NC(=O)CCN2C(=O)c3ccccc3Sc3ncccc32)c1	-2.4%	x	x	x	x	x
COc1ccc(O)c(-c2cn[nH]c2-c2cccs2)c1	-1.8%	1.0%	-7.8	-1.6	-16.9%	3.1%
COc1ccccc1N=c1oc2c(OC)cccc2cc1C(=O)NCc1ccco1	3.3%	3.5%	114.6*	48.5*	1.8%	4.3%
N/C(=N\c1nc2ccccc2o1)NC(=O)c1ccc(Cl)cc1	2.3%	0.4%	31.3	2.5	6.5%	5.5%
Cc1ccccc1-c1nnc(CN2CCN(c3ccccn3)CC2)o1	-2.6%	x	x	x	x	x
Oc1c(Cl)cc(Cl)cc1CNc1ccccn1	-4.0%	-1.0%	-16.3	-2.0	-5.4%	1.0%
CCOc1ccc2nc(NC(=O)Cn3cnc4c3c(=O)n(C)c(=O)n4C)sc2c1	0.9%	1.2%	22.1	14.0	15.2%	8.6%
Nc1nnc(CC(=O)N/N=C/c2ccc(-c3ccc(F)cc3)o2)s1	-1.3%	-0.4%	-1.3	-2.2	0.7%	-2.3%
CN1CCC(=O)N([C@H](CC#N)c2ccccc2)CC1	6.4%	3.5%	4.2	-2.0	-14.7%	-0.2%
Cc1c(/C=C(\C#N)C(=O)Nc2cccc(Cl)c2)c2ccccc2n1Cc1ccccc1Cl	2.7%	x	x	x	x	x
Cc1nn(-c2ccc(C(F)(F)F)cn2)c(C)c1Oc1ccccc1O	-2.2%	-0.9%	61.5	23.2*	9.3%	3.8%
COc1ccc(-c2cc(C(=O)O)nc3ccc4ccccc4c23)cc1OC	3.0%	6.4%	40.6*	18.5*	-10.2%	-0.8%
Cn1cc(Cl)c(C(=O)N/N=C/c2ccc(OS(=O)(=O)c3ccccc3)cc2)n1	2.5%	4.1%	-13.2	20.6	0.6%	9.8%
O=C(Nc1nnc(C(F)(F)F)s1)C1COc2ccccc2O1 (stereo unspecified)	-1.5%	-9.8%	44.0*	33.8*	-1.3%	u
O=C(NCCc1cccc(Cl)c1)c1cccnc1	-1.6%	1.3%	142.5*	57.0*	-20.7%	18.3%
CCCCn1c(N)c(N(CCOC)C(=O)c2ccc(COc3ccccc3)o2)c(=O)[nH]c1=O	-0.4%	x	x	x	x	6.3%
ClCCNc1nc2ccc(Cl)cc2[nH]1	-1.3%	2.2%	14.7	18.7*	-14.3%	7.8%
CCC(CC)c1nnc(NC(=O)c2ccc3ccccc3n2)s1	-3.8%	1.9%	105.0*	37.7*	-3.7%	-2.9%
CCn1c(NC(=O)c2cccs2)nc2ccccc21	14.5%	0.2%	65.1	46.6*	u	-16.8%
CCC(=O)N(CCC1(c2ccccc2OC)CCOC(C(C)C)C1)Cc1ccco1 (stereo unspecified)	-1.5%	5.0%	30.5	26.3*	-0.5%	-1.4%
O=C(O)c1ccc(/C=N/Nc2cccc(C(F)(F)F)c2)cc1	-0.5%	2.4%	120.4*	56.4*	18.0%	11.6%
Cc1ccc(C(=O)N=c2sccn2C)cc1S(=O)(=O)N1CCOCC1	-6.5%	x	x	x	x	-5.1%
CC1(C)CNC(=O)c2sc(NC(=O)c3ccccc3Cl)nc2C1	2.0%	-2.1%	34.0	16.6*	-7.2%	-2.4%
NC(=O)c1c(NC(=O)c2ccc([N+](=O)[O-])o2)sc2c1CCCC2	0.0%	-3.8%	13.5	10.1	5.7%	-10.4%
